Measured values as given in PubChem BioAssay.
Active and inactive are the calls of the source. Unless noted, no rule for the calls is given here.

Key:
[1] = A549 cell viability effects, profiling panel, calcein-AM fluorescence, 48 h, basal (AID 1162); settings: higher = more signal; also: test concentration not given here
[2] = adipocyte viability effects, profiling panel, cell-based, 3T3-L1 adipocytes, calcein-AM fluorescence, 48 h, basal (AID 1163); settings: 3T3-L1 adipocytes viability, higher = more signal; also: test concentration not given here
[3] = HepG2 cell viability effects, profiling panel, calcein-AM fluorescence, 48 h, basal (AID 1164); settings: higher = more signal; also: test concentration not given here
[4] = MM1S cell viability effects, profiling panel, calcein-AM fluorescence, 48 h, basal (AID 1165); settings: higher = more signal;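 also: viability of MM1S multiple myeloma cells under basal unstimulated conditions; test concentration not given here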
[5] = basal RPMI8226 viability, no added stimulus, profiling panel, cell-based, calcein-AM fluorescence, 48 h, PK04 Diversity Set (AID 1166); settings: RPMI8226 myeloma viability, higher = more signal;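 also: cells grown under basal conditions without added stimulus; test concentration not given here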
[6] = basal HepG2 mitochondrial membrane potential changes, profiling panel, cell-based, JC-1 fluorescence, 24 h, 100 nL compound (AID 1167); settings: higher = more signal; also: test concentration not given here
[7] = basal 3T3-L1 adipocyte mitochondrial potential changes, profiling panel, cell-based, JC-1 fluorescence, 3T3-L1 adipocytes, 24 h, 100 nL compound (AID 1168); settings: JC-1 mitochondrial fluorescence, higher = more signal, called active from +8 up or from −8 down; also: test concentration not given here
[8] = basal RPMI8226 mitochondrial membrane potential changes, profiling panel, cell-based, JC-1 fluorescence, 24 h, 100 nL compound (AID 1169); settings: RPMI8226 myeloma, JC-1 mitochondrial potential fluorescence, higher = more signal; also: test concentration not given here
[9] = basal MM1S mitochondrial membrane potential changes, profiling panel, cell-based, JC-1 fluorescence, 24 h, 100 nL compound (AID 1170); settings: higher = more signal; also: test concentration not given here
[10] = A549 lung cancer cell viability effects, profiling panel, resazurin fluorescence, 24 h, PK04 Diversity Set (AID 1171); settings: higher = more signal, called active from +8 up or from −8 down; also: test concentration not given here
[11] = HepG2 liver cancer cell viability effects, profiling panel, resazurin fluorescence, 24 h, PK04 Diversity Set (AID 1172); settings: higher = more signal; also: test concentration not given here
[12] = basal S. cerevisiae growth modulation, no modifier, primary screen, OD600, strain BY4716, 24 h, basal condition (AID 1173); settings: OD600, 24 h, higher = more signal, called active from +8 up or from −8 down
[13] = MM1S myeloma cell viability, profiling panel, resazurin fluorescence, basal, 24 h, PK04 Diversity Set (AID 1174); settings: higher = more signal, called active from +8 up or from −8 down;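 also: MM1S multiple myeloma cell line; test concentration not given here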
[14] = target: Dihydroorotate dehydrogenase (quinone), mitochondrial (Plasmodium falciparum (isolate 3D7)) (UniProt Q08210); assay: PfDHODH enzyme inhibitors, primary screen, biochemical, C-terminal His tag, absorbance 600 nm (AID 1175); settings: DCIP absorbance 600 nm, higher = more signal, called active from +8 up or from −8 down;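 also: recombinant parasite enzyme with a five histidine tag at its C terminus; test concentration not given here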
Sequence of Dihydroorotate dehydrogenase (quinone), mitochondrial (Plasmodium falciparum (isolate 3D7)) (Q08210 whole entry, looked up): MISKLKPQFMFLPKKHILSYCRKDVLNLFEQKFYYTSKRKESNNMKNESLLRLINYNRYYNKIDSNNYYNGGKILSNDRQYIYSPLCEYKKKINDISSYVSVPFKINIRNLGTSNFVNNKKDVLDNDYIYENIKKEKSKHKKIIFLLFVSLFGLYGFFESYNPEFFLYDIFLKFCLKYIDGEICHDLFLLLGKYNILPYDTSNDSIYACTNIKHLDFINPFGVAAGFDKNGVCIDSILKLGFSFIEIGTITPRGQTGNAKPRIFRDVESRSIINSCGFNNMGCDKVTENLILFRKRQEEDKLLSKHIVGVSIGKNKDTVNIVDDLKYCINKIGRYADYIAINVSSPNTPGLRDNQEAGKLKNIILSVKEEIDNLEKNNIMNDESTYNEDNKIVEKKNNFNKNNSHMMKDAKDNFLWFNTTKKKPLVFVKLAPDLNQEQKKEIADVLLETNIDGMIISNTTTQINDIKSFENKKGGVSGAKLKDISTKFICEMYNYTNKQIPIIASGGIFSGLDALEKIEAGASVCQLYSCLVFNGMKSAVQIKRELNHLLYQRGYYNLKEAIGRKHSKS

[15] = P. aeruginosa biofilm formation inhibitors, primary screen, strain PAO1, LB-PBS medium, absorbance 600 nm (AID 1176); also: test concentration not given here; settings: P. aeruginosa PAO1 growth/biofilm, A600, 12 h; higher = more signal
[16] = S. cerevisiae RM11-1a growth modifiers, primary screen, strain RM11-1a, OD600, basal, 24 h (AID 1177); settings: OD600, 24 h, higher = more signal, called active from +8 up or from −8 down;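 also: cultures grown under basal conditions with no added stressor; test concentration not given here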
[17] = E. coli acrAB mutant growth effects, primary screen, E. coli filamentation inducers, strain DRC39, OD650, 24 h (AID 1178); settings: higher = more signal, called active from +8 up or from −8 down;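 also: growth measured as culture turbidity by optical density at 650 nm; test concentration not given here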
[18] = E. coli acrAB mutant growth effects, primary screen, E. coli filamentation inducers, strain DRC39, OD650, 48 h (AID 1179);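 also: screen aims at cell division blockers that make cells filament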; settings: E. coli DRC39 delta-acrAB growth, higher = more signal, called active from +8 up or from −8 down
[19] = RPMI8226 myeloma cell viability, profiling panel, resazurin fluorescence, basal, 24 h, PK04 Diversity Set (AID 1180); settings: higher = more signal;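 also: RPMI8826 multiple myeloma cell line at 5000 cells per well; test concentration not given here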
[20] = target: E3 ubiquitin-protein ligase XIAP (Homo sapiens) (UniProt P98170); assay: XIAP binders, primary screen, biophysical, small-molecule microarray, fluorescence 635 nm (AID 1181); settings: small-molecule microarray binding, higher = more signal;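 also: score merges 667 nm emission and signal to noise over triplicate slides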
Sequence of E3 ubiquitin-protein ligase XIAP (Homo sapiens) (P98170 whole entry, looked up): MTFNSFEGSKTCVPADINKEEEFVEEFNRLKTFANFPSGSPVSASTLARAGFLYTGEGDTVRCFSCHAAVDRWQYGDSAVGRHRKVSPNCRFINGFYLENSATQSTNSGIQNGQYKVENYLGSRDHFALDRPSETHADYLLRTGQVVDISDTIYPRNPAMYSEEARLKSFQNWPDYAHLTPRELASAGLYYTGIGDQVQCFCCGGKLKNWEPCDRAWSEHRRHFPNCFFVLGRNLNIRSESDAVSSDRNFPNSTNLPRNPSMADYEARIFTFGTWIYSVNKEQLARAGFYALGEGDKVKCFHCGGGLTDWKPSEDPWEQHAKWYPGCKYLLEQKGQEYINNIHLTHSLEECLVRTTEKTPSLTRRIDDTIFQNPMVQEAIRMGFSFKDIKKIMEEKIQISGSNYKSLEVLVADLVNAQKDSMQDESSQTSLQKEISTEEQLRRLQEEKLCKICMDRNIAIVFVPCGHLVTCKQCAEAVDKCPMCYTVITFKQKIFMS

SMILES | z-score [1] | z-score [2] | z-score [3] | z-score [4] | z-score [5] | z-score [6] | z-score [7] | z-score [8] | z-score [9] | z-score [10] | z-score [11] | z-score [12] | z-score [13] | composite z-score [14] | z-score [15] | z-score [16] | z-score [17] | z-score [18] | z-score [19] | composite z-score [20]
C=CCC(OC(C)=O)[C@@H]1[C@@H](N(Cc2cccc3ccccc23)C(=O)Cc2ccc(OC)cc2)c2cc(OCCCO)ccc2N1C(=O)c1ccc2ccccc2c1 (stereo not given in full) | 1.19 | 2.02 | 0.692 | 0.357 | 1.19 | 2.55 | 0.443 (inactive) | 0.066 | 0.433 | 0.445 (inactive) | 0.74 | -1.57 (inactive) | 0.435 (inactive) | -0.775 (inactive) | -0.37 (inactive) | -0.958 (inactive) | 1.22 (inactive) | 0.56 (inactive) | 1.17 | -0.123
COc1ccc([Si](C)(C)[C@H]2[C@H](CCO)O[C@@]3(C(=O)N(Cc4ccc(NC(=O)[C@H](C)O)cc4)c4ccccc43)[C@@H]2C)cc1 | -3.33 | 1.36 | -4.58 | -2.64 | -4.47 | -2.19 | 0.843 (inactive) | -1.11 | -2.31 | -5.03 (inactive) | -4.93 | 0.532 (inactive) | -8.02 (active) | -0.0575 (inactive) | -0.753 (inactive) | 3.05 (inactive) | -0.106 (inactive) | -0.802 (inactive) | -6.21 | -0.0592
O=C1N(Cc2ccccc2)c2ccccc2C[C@@]12COC(c1ccc(OCCCO)cc1)=N2 | -0.633 | 0.629 | -0.409 | -2.94 | -1.19 | -1.08 | -0.382 (inactive) | -0.907 | -0.589 | 1.41 (inactive) | 0.792 | -0.248 (inactive) | -1.61 (inactive) | 0.0144 (inactive) | 1.39 (inactive) | 0.903 (inactive) | 1.17 (inactive) | -0.187 (inactive) | 0.712 | 0.0578
COC(=O)C(CC#Cc1ccc2c(c1)[C@]1(C(=O)N2)[C@H](c2ccccc2OCCO)N2[C@H](c3ccccc3)[C@H](c3ccccc3)OC(=O)[C@H]2[C@@H]1C(=O)N1CCc2cc(OC)c(OC)cc2C1)C(=O)OC | 0.734 | -0.19 | 2.08 | 0.857 | -0.0217 | -0.112 | 2.3 (inactive) | -0.941 | -1.47 | -0.63 (inactive) | 0.0231 | 1.07 (inactive) | -1.07 (inactive) | -0.653 (inactive) | 2.83 (inactive) | 1.79 (inactive) | 0.021 (inactive) | 0.761 (inactive) | -0.918 | 0.132
CCOC(=O)c1cn(C[C@H](Cc2ccccc2)NC(=O)N[C@H](CO)CCc2oc(C(C)=O)c(C(=O)OC)c2C(=O)OC)nn1 | -0.462 | 1.16 | 0.0702 | -0.0594 | -1.88 | -1 | 0.871 (inactive) | -0.44 | -0.0478 | -0.636 (inactive) | -0.756 | -2.76 (inactive) | 0.225 (inactive) | -3.55 (inactive) | -0.227 (inactive) | -0.669 (inactive) | -0.124 (inactive) | -0.356 (inactive) | -0.458 | -0.0835
CCCN1C(=O)[C@@]2(c3ccc([N+](=O)[O-])cc3)CC(=O)N(CC34CC5CC(CC(C5)C3)C4)[C@@H]2c2ccc(CO)cc21 | 0.129 | -0.4 | -0.301 | -0.194 | 0.448 | -0.885 | -0.656 (inactive) | 0.282 | -0.315 | 0.0382 (inactive) | -0.113 | -0.547 (inactive) | -0.148 (inactive) | -4.78 (inactive) | 0.186 (inactive) | -0.664 (inactive) | 0.2 (inactive) | -0.255 (inactive) | -0.559 | 0.0666
COCCOC(=O)N1C(=O)[C@@]2(c3cc(C#CCC(C(=O)OC)C(=O)OC)ccc31)[C@H](c1ccc(O)cc1)N1[C@H](c3ccccc3)[C@H](c3ccccc3)OC(=O)[C@H]1[C@@H]2C(=O)Nc1nc2ccccc2s1 | -0.451 | 0.982 | -0.0867 | 0.121 | -0.6 | -1.18 | -1.98 (inactive) | -0.164 | 0.0358 | 0.066 (inactive) | 0.623 | -0.146 (inactive) | -1.05 (inactive) | -1 (inactive) | 0.321 (inactive) | 0.559 (inactive) | -0.709 (inactive) | -0.961 (inactive) | -0.157 | -0.138
C=CCOC(=O)[C@@H]1[C@H]2C(=O)O[C@H](c3ccccc3)[C@H](c3ccccc3)N2[C@H](c2ccc(OCCOC(=O)[C@H]3C[C@H]4C(=O)N5CCC[C@H]5C(=O)N4[C@H]3c3cccc(OCCO)c3)cc2)[C@@]12C(=O)Nc1ccc(I)cc12 | -0.302 | -0.506 | -0.28 | 0.328 | -0.0082 | -2.08 | 0.667 (inactive) | -0.16 | -0.998 | 0.0981 (inactive) | 0.0829 | 2.04 (inactive) | -0.273 (inactive) | 0.0219 (inactive) | 3.81 (inactive) | 1.89 (inactive) | -0.0055 (inactive) | -0.365 (inactive) | -0.166 | 0.0003
COC(=O)[C@@]1(Cc2ccc(F)cc2)[C@H]2c3cc(C(=O)N4CCCC4)n(CCc4ccccn4)c3C[C@H]2CN1C(=O)c1ccccc1 | 0.19 | -0.0629 | 0.278 | -0.118 | -0.431 | 1.98 | -0.962 (inactive) | -0.815 | -0.515 | 0.182 (inactive) | -0.386 | 0.842 (inactive) | -0.232 (inactive) | 0.224 (inactive) | 0.647 (inactive) | 0.564 (inactive) | -0.803 (inactive) | -0.588 (inactive) | -0.102 | 0.0853
CC(C)C[C@@H]1NC(=O)[C@@]23C(=O)N[C@@H](Cc4ccccc4)C2[C@H](C)[C@@]2(C)O[C@H]2C3/C=C/C/C=C\CNC(=O)CNC1=O (stereo not given in full) | 0.201 | 0.97 | -0.47 | -0.288 | -0.174 | -0.572 | -0.159 (inactive) | 0.149 | 0.694 | -0.624 (inactive) | -0.62 | -1.68 (inactive) | 0.308 (inactive) | -0.658 (inactive) | 0.437 (inactive) | -0.773 (inactive) | -0.229 (inactive) | -0.911 (inactive) | -0.139 | -0.105
CN1C(=O)C2C=CC(C(O)c3ccc(-c4ccccc4)s3)N(NC(=O)OC(C)(C)C)C2C1=O (stereo not given) | -0.823 | -1.6 | -0.68 | 0.244 | -0.906 | -1.73 | -0.339 (inactive) | -0.0635 | 0.856 | 0.117 (inactive) | -0.807 | 0.537 (inactive) | -0.629 (inactive) | 0.63 (inactive) | 1.08 (inactive) | 0.432 (inactive) | 0.28 (inactive) | -0.0168 (inactive) | -0.694 | -0.162
CN(C)C(=O)[C@]1(Cc2ccccc2)N=C(c2ccc(OCCCO)cc2)O[C@@H]1c1ccccc1CN=[N+]=[N-] | 0.233 | 0.412 | -0.0312 | -0.726 | -1.65 | 0.501 | 0.0148 (inactive) | -1.23 | -0.507 | 0.553 (inactive) | 0.432 | -1.3 (inactive) | -0.0662 (inactive) | -0.979 (inactive) | -0.248 (inactive) | 0.22 (inactive) | -0.348 (inactive) | 0.686 (inactive) | 0.431 | 0.0651
O=C1C=C(c2ccccc2)C(=O)C2=C1CC([C@H]1Oc3ccccc3S(=O)(=O)N3CCC[C@@H]13)=CC2 | -0.653 | -0.17 | -1.05 | -3.2 | -3.99 | -3.49 | -2.49 (inactive) | -1.16 | -2.67 | -0.0039 (inactive) | 0.203 | -3.37 (inactive) | -7.16 (inactive) | -1.54 (inactive) | -0.0461 (inactive) | -0.926 (inactive) | 0.0769 (inactive) | -0.807 (inactive) | -4.88 | -0.127
CN(C)C(=O)[C@@]1(Cc2ccccc2CN=[N+]=[N-])COC(c2ccc(OCCCO)cc2)=N1 | -0.113 | 0.442 | 0.0407 | -3.51 | -2.76 | 1.21 | 1.1 (inactive) | -1.08 | -1.65 | 0.0714 (inactive) | 1.01 | -4.86 (inactive) | -1.19 (inactive) | -0.311 (inactive) | -0.732 (inactive) | 3.73 (inactive) | 1.04 (inactive) | 1.58 (inactive) | 0.196 | 0.153
C=CCOC(=O)[C@H]1[C@@H]2C(=O)O[C@@H](c3ccccc3)[C@@H](c3ccccc3)N2[C@@H](c2ccc(OCCOC(=O)[C@@H]3C[C@@H]4C(=O)N[C@@H](CCCC[N+](C)(C)C)C(=O)N4[C@@H]3c3ccc(O)cc3)cc2)[C@]12C(=O)Nc1ccc(I)cc12 | -0.717 | -0.169 | -0.457 | -2.9 | -1.43 | -2 | 0.638 (inactive) | -0.767 | -0.879 | 0.281 (inactive) | -0.0156 | 0.118 (inactive) | -1.17 (inactive) | -2.21 (inactive) | 1.12 (inactive) | 2.46 (inactive) | -1.46 (inactive) | -1.11 (inactive) | -0.854 | 0.261
